# Measurements from PubChem BioAssay (NCI).
# “And” between values parts separate entries of the source, which are not always exact repeats. Identical values can stand only once. About 83,000 compounds went through this panel and 20% of them were active in at least one assay; those are over-represented in the sample as a whole.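 The endpoint reported here, percent growth, reads 100 for growth as untreated, 0 for no net growth and -100 for all cells dead.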 The source made the active and inactive calls. How the source made its calls: active means growth percent below 10; inactive means the rest.
# System: MDA-MB-468 breast
# Experiment: NCI-60 one-dose screen, 48 h (100 = growth as untreated, 0 = no growth, -100 = all killed)
# Settings: 10 µM unless noted
row,Structure (SMILES),growth
1,CN(C)c1nc(-c2cccs2)n2nc(-c3ccco3)cc2n1,7.52% (active)
2,O=C(CCCCCCN1CC(=O)N2[C@@H](c3ccc(Cl)c(F)c3)c3[nH]c4ccccc4c3C[C@H]2C1=O)NO,85.5% (inactive)
3,Cc1csc(/N=C(N)/N=C(\N)c2cccnc2)n1,91.9% (inactive)
4,CNc1ccc(Nc2ccc(S(=O)(=O)O)cc2)c2c1C(=O)c1ccccc1C2=O,98.6% (inactive)
5,CN1CCN(Cc2ccc(NC(=O)c3cncc(C#Cc4cnc(N)c5ccc(C#N)cc45)c3)cc2C(F)(F)F)CC1,-58.4% (active)
6,Cc1cc(N2CCOCC2)nc(N[C@@H]2CCC[C@H](Nc3ccnc4cc(Cl)ccc34)C2)n1,-6.14% (active)
7,O=c1cc(-c2ccccc2)[nH]c2c1CCCC2,39.9% (inactive)
8,O=C(Nc1ccc(F)cc1F)c1cc(F)ccc1O,-0.731% (active)
9,CCCCN(CCCC)CCCN=c1nc2c(c(N)n1-c1ccccc1)c(=S)n(-c1ccccc1)c(=S)n2-c1ccccc1,-89.9% (active)
10,Cc1cc(Nc2nc(N[C@@H](C)c3ncc(F)cn3)ncc2Cl)n[nH]1,100% (inactive)
11,C=C(C)[C@@H]1CC[C@]2(C(=O)N3CCN(C)CC3)CC[C@]3(C)[C@H](CC[C@@H]4[C@@]5(C)CCC(=O)C(C)(C)[C@@H]5CC[C@]43C)[C@@H]12,77.3% (inactive)
12,COC1(OC)C2(Cl)CCC1(Cl)C(Cl)=C2Cl,111% (inactive)
13,COc1ccc(Nc2ncc(Br)c(NCCCNC(=O)c3cccs3)n2)cc1,51.1% (inactive)
14,Cc1ccc(NC(=O)c2ccc(CN3CCN(C)CC3)cc2)cc1Nc1nccc(-c2cccnc2)n1,70.9% (inactive) and 73.4% (inactive)
15,C#CCOc1cccc(Nc2ncc3ncn(C4CCN(C(=O)CCl)C4)c3n2)c1 (stereo not drawn),24.5% [6.25 µM] (inactive)
16,CC1CCC2C(C)(C)C3CC12CC1OC13C (stereo not drawn),99.8% (inactive)
17,CC(=O)O[C@H]1C(=O)[C@@]2(C)[C@H]([C@H](OC(=O)c3ccccc3)[C@]3(O)C[C@H](OC(=O)[C@H](OC(=O)CCC(=O)OC4CCC(S/N=C(N)/N=C(\N)N(C)C)CC4)[C@@H](NC(=O)c4ccccc4)c4ccccc4)C(C)=C1C3(C)C)[C@]1(OC(C)=O)CO[C@@H]1C[C@@H]2O (stereo partly drawn),-6.44% (active)

row,Structure (SMILES),growth
1,COc1ccc(-c2cn(-c3ccc(Cl)cc3)c(SCC(=O)c3ccc([N+](=O)[O-])cc3)n2)cc1,71.2% (inactive)
2,COc1cc2c3cc1Oc1c(OC)c(OC)cc4c1C(Cc1ccc(O)c(c1)Oc1ccc(cc1)CC3N(C)CC2)N(C)CC4 (stereo not drawn),-72.3% (active)
3,COc1ccc(CCNC=O)cc1OC,77.7% (inactive)
4,NS(=O)(=O)c1cccc(Nc2nc(SCC(=O)c3ccc([N+](=O)[O-])cc3)nc3ccccc23)c1,0.252% (active)
5,Cc1nc(NC(=O)COc2ccc(/C=C3\Cc4ccc(Cl)cc4C3=O)cc2)sc1C,112% (inactive)
6,CN1C(=O)c2cc(Cl)nc3c(NC(=O)c4cccc(Cl)c4)c(Cl)c(NC(=O)c4cccc(Cl)c4)c1c23,-19.6% (active)
7,COc1ccc2c(c1)c(=O)oc1c(C)c(OCC(C)=O)ccc12,88.5% (inactive)
8,O=C(Nc1ccc(Cl)cc1)Nc1ccc(Cl)c(C(F)(F)F)c1,10.3% (inactive)
9,COc1ccc(/C=N\NC(=O)c2ccncc2)cc1O,92.8% (inactive)
10,O=C1Nc2cc(Cl)ccc2/C1=C\c1ccc(OCc2ccc([N+](=O)[O-])cc2)cc1,52% (inactive)
11,CCCCN(CCCC)c1ccc(C(=N)c2ccc(N(CCCC)CCCC)cc2)cc1,-92.9% (active)
12,O=c1c2cc(F)ccc2sc2c(NCCCNCCO)nc3ccc(Cl)cc3c12,68.2% (inactive)
13,NNC(=O)C1CC2c3ccccc3C1c1ccccc12 (stereo not drawn),112% (inactive)
14,ClC1=C(Br)C(Br)(Br)C(=C(Br)Br)C1(Br)Br,74.4% (inactive)
15,CC[C@@H]1NC(=O)[C@H]([C@H](O)[C@H](C)C/C=C/c2ccc(CN3C(=O)CCCC3=O)cc2)N(C)C(=O)[C@H](C(C)C)N(C)C(=O)[C@H](CC(C)C)N(C)C(=O)[C@H](CC(C)C)N(C)C(=O)[C@@H](C)NC(=O)[C@H](C)NC(=O)[C@H](CC(C)C)N(C)C(=O)[C@H](C(C)C)NC(=O)[C@H](CC(C)C)N(C)C(=O)CN(C)C1=O,13.4% (inactive)
16,CN1CCN(Cc2ccc(NC(=O)c3cncc(C#Cc4cnn5cccnc45)c3)cc2C(F)(F)F)CC1,25.4% (inactive)
